Data on 7 compounds can be found in PubChem BioAssay (Tox21).

Results filed as inconclusive are left out. Calls of active or inactive are those of the source. Unless noted, calls follow the shape of the full dose curve.

The nature of experiment [1]: Nuclear factor erythroid 2-related factor 2/antioxidant responsive element (Nrf2/ARE) small molecule agonists: qHTS cell viability counter screen in human keratinocytes (AID 1919968; active = well fitted curve in the direction sought with a large enough effect in the repeat runs; an effect the other way counts as inactive or inconclusive; also: nearly all actives have a fitted effect of over 55% in size; also: potency is read from the fitted curve at half-maximal effect). A digest of the protocol:
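In human HaCaT keratinocytes stably expressing an ARE-driven luciferase, compound exposure lasted 23 h at 37 C under 5% CO2. Viable cells are quantified with a protease-based fluorogenic reagent (CellTiter-Fluor) read 1 h after addition.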
On the technique in general: In qHTS, concentration-response curves come from the screen itself.

A short description of experiment [2]: Nuclear factor erythroid 2-related factor 2/antioxidant responsive element (Nrf2/ARE) small molecule agonists: luciferase reporter gene qHTS assay in human keratinocytes (AID 1919969). Also: nearly all actives have a fitted effect of over 35% in size. Also: potency is read from the fitted curve at half-maximal effect. For orientation: A reporter such as luciferase makes a cellular process visible.
In experiment [3] the target is KiSS-1 receptor (Homo sapiens) (UniProt Q969F8). In words: Human kisspeptin (KISS1R) small molecule agonists, calcium flux assay in KISS1R-HEK293 cells (AID 1920064; active = well fitted curve in the direction sought with a large enough effect in the repeat runs; an effect the other way counts as inactive or inconclusive). In short, it runs like this: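 Concentration-response testing used 15 concentrations in triplicate on human KISS1R-expressing HEK293 cells. Calcium-dependent fluorescence (Ex/Em 480/540) was followed kinetically for 3 min after compound transfer.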
(In general: A change in cytosolic calcium serves as a functional read-out for many receptors and channels.)

Experiment [4] can be described thus: G protein-coupled receptor (GPCR) small molecule agonists, calcium flux assay: HEK293 wild type cell line counter screen (AID 1920065). A digest of the protocol: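 Fluorescence intensity signals activation. After overnight (18 h) culture and a 1 h calcium dye load at 37 C, compounds are added by pin tool and the plate read at 480/540 nm for 3 min in 1 s steps.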

A short description of experiment [5]: p53 small molecule agonists, cell-based qHTS assay with human liver microsomes (AID 1963577). A digest of the protocol:
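Compounds act here after metabolic activation: human liver microsomes and NADPH, both at 0.5 mg/mL final, were co-added to p53RE-bla cells. Incubation ran 16 h at 37 C, followed by LiveBLAzer detection.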

Experiment [6] is described as follows: p53 small molecule agonists, cell-based qHTS assay with rat liver microsomes (AID 1963578). In short, it runs like this:
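Read-out is beta-lactamase reporter fluorescence (LiveBLAzer, 2 h, room temperature, dark) in p53RE-bla cells treated 16 h at 37 C with compound, rat liver microsomes and NADPH, both 0.5 mg/mL final.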

A short description of experiment [7]: p53 small molecule agonists, cell-based qHTS assay with human liver microsomes: qHTS cell viability counter screen (AID 1963579). Also: nearly all actives have a fitted effect of over 45% in size. A digest of the protocol: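 Cells carrying the p53 response-element beta-lactamase reporter are treated for 16 h at 37 C with test compounds in the presence of human liver microsomes and NADPH (both 0.5 mg/mL final); ATP-based CellTiter-Glo luminescence then reports viability.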

Experiment [8] can be described thus: p53 small molecule agonists, cell-based qHTS assay with rat liver microsomes: qHTS cell viability counter screen (AID 1963580). Also: nearly all actives have a fitted effect of over 45% in size. A digest of the protocol: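 Cytotoxicity counter screen: intracellular ATP read by CellTiter-Glo luminescence in the p53 reporter wells. HCT-116 p53RE-bla cells were treated for 16 h at 37 C alongside rat liver microsomes and NADPH, each 0.5 mg/mL final.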

The nature of experiment [9]: p53 small molecule agonists, cell-based qHTS assay: qHTS cell viability counter screen (AID 1963581). Also: nearly all actives have a fitted effect of over 45% in size. In short, it runs like this: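 Luminescence from CellTiter-Glo, reflecting ATP content, serves as the cytotoxicity measure; it is taken after the 2 h reporter substrate step in HCT-116 p53RE-bla cells dosed for 16 h at 37 C.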
A short description of experiment [10]: p53 small molecule agonists, cell-based qHTS assay (AID 1963582; active = well fitted activation curve with a large enough effect in the signal ratio in the repeat runs, not every such curve was filed as active; the % refers to the signal ratio). A digest of the protocol:
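After plating, p53RE-bla cells sat 5 h in the incubator; compounds or DMSO vehicle were pinned in; a 16 h incubation at 37 C followed; FRET substrate was added and, 2 h later at RT, fluorescence was measured.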

Experiment [11] concerns the target 5-hydroxytryptamine receptor 2A (Homo sapiens) (UniProt P28223). Nature of the experiment: 5-hydroxytryptamine receptor 2A (HTR2A) small molecule antagonists, cell-based qHTS assay (AID 1963586). Also: nearly all actives have a fitted effect of over 45% in size. A digest of the protocol: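 CHO cells stably expressing human HTR2A were plated for 18 h at 37 C, then loaded with calcium dye for 1 h. Compounds were preincubated 5 min at room temperature before DOI (4 nM solution) was added. Kinetic fluorescence was read for 3 min.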

For experiment [12] the target is unchanged. Nature of the experiment: 5-hydroxytryptamine receptor 2A (HTR2A) small molecule agonists, cell-based qHTS assay (AID 1963587). Also: nearly all actives have a fitted effect of over 30% in size. In short, it runs like this: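 Kinetic calcium-flux fluorescence (2 min, 1 sec intervals) after compound addition in agonist mode. HTR2A-CHO cells were cultured 18 h, then dye-loaded 1 h at 37 C.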
In experiment [13] the target is Muscarinic acetylcholine receptor M1 (Homo sapiens) (UniProt P11229). In words: Cholinergic receptor muscarinic 1 (CHRM1) small molecule antagonists, cell-based qHTS assay (AID 1963588). Also: nearly all actives have a fitted effect of over 40% in size. In short, it runs like this: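 Compounds were tested at 15 concentrations in three independent runs. Dye-loaded CHRM1-CHO cells were exposed 5 min at room temperature before stimulation by acetylcholine added at 50nM. Intracellular calcium was read kinetically on FDSS for 3 min.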

Experiment [14] has the same target. In words: Cholinergic receptor muscarinic 1 (CHRM1) small molecule agonists, cell-based qHTS assay (AID 1963589). Also: nearly all actives have a fitted effect of over 35% in size. A digest of the protocol:
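Fluorescent calcium dye reports M1 activation in stably transfected CHO cells. Compounds, 15 concentrations, added after 1 h dye loading at 37 C; kinetic reading at 1 sec intervals.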

A short description of experiment [15]: cAMP Responsive Elements (CRE) small molecule agonists, cell-based qHTS assay (AID 1963590). In short, it runs like this: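 Compound exposure lasted 3 h at 37 C/5% CO2 in CRE-bla HEK 293T cells grown in assay medium with 10% dialyzed FBS and 25 mM HEPES. Reporter signal came from LiveBLAzer B/G FRET substrate, 2 h, room temperature.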
A short description of experiment [16]: cAMP Responsive Elements (CRE) small molecule antagonists, cell-based qHTS assay (AID 1963591; active = well fitted inhibition curve with a large enough effect in the signal ratio in the repeat runs, not every such curve was filed as active; the % refers to the signal ratio). A digest of the protocol:
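Stimulation used NKH477 at a final 0.25 uM for 3 h in compound-treated CRE-bla HEK293T cells, seeded 18 h beforehand. Reporter activity was measured with LiveBLAzer B/G FRET substrate after 2 h at room temperature.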

In experiment [17] the target is Beta-2 adrenergic receptor (Homo sapiens) (UniProt P07550). Nature of the experiment: Adrenergic beta2 receptor (ADRB2) small molecule antagonists, cell-based qHTS assay (AID 1963592). Also: series mostly up to about 92 µM; nearly all actives have a fitted effect of over 50% in size. A digest of the protocol: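 Assay format: CHO-ADRB2 cells, 18-20hr seeding at 37C/5% CO2, then compound plus 1nM isoproterenol agonist mix for 0.5hr RT. Homogeneous time-resolved fluorescence cAMP detection after 1hr, expressed as 665/615 nm ratio.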

The target is the same in experiment [18]. In words: Adrenergic beta2 receptor (ADRB2) small molecule agonists, cell-based qHTS assay (AID 1963593).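 Also: CHO cells stably overexpressing human ADRB2.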 In short, it runs like this: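 CHO cells stably over-expressing ADRB2 were plated overnight at 37C, then dosed with compounds plus a stimulation mix containing 100uM IBMX and 25uM Ro-20-1724 for 0.5hr at room temperature. cAMP was measured by HTRF competition, 1hr.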

The target in experiment [19] is D(2) dopamine receptor (Homo sapiens) (UniProt P14416). In words: Dopamine D2 receptor (DRD2) small molecule agonists, cell-based qHTS assay (AID 1963594). Also: nearly all actives have a fitted effect of over 35% in size. In short, it runs like this:
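cAMP accumulation in DRD2-HEK293 cells measured by HTRF after 1 h detection; compounds added 10 min before NKH477 (200nM […]) forskolin-analogue stimulation, 30 min at room temperature, with Ro20-1724 present at 0.1 mM final.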

For experiment [20] the target is unchanged. Nature of the experiment: Dopamine D2 receptor (DRD2) small molecule antagonists, cell-based qHTS assay (AID 1963595; active = well fitted inhibition curve with a large enough effect in the signal ratio in the repeat runs, with a control signal flat; the % refers to the signal ratio). In short, it runs like this:
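Human DRD2 antagonist qHTS measuring cAMP by HTRF. The cells are exposed to compound for 10 min, then to NKH477 (200 nM) and quinpirole (12 nM) for 30 min at RT, with Ro20-1724 (0.1 mM) present throughout.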

Chain of Muscarinic acetylcholine receptor M1 (Homo sapiens) (P11229 whole entry, looked up): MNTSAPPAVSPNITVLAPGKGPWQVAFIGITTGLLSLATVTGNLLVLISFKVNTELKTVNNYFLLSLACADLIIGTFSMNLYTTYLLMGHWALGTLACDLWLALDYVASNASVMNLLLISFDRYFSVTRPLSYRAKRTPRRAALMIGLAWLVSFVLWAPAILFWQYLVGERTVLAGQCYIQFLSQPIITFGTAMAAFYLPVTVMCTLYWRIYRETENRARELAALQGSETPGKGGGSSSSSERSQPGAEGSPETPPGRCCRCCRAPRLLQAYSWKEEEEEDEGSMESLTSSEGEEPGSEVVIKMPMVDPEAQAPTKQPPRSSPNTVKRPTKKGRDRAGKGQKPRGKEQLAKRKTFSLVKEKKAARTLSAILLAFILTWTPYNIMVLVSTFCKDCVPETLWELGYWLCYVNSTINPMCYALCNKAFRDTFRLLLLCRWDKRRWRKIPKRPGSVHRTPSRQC
Chain of KiSS-1 receptor (Homo sapiens) (Q969F8 whole entry, looked up): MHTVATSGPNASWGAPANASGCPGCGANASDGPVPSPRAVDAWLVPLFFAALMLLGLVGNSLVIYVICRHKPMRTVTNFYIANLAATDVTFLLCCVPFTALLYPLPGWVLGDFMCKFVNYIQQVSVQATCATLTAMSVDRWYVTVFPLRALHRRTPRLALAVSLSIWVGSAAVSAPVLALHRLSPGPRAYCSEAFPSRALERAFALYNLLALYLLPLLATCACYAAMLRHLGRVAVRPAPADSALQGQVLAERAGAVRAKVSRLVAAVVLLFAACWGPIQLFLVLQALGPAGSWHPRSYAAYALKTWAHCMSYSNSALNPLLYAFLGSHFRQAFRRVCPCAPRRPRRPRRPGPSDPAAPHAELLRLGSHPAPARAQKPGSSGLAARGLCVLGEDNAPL
Chain of Beta-2 adrenergic receptor (Homo sapiens) (P07550 whole entry, looked up): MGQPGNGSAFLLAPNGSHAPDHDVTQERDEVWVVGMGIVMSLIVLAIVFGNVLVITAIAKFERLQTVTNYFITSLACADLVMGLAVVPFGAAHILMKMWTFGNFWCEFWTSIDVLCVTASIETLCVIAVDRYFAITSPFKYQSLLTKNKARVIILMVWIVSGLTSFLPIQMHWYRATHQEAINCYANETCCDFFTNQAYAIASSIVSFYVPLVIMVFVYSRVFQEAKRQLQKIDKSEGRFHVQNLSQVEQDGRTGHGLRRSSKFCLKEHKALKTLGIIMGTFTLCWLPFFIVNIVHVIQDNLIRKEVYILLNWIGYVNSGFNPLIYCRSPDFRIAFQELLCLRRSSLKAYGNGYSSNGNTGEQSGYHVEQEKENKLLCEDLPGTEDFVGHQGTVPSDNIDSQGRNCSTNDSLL
Chain of 5-hydroxytryptamine receptor 2A (Homo sapiens) (P28223 whole entry, looked up): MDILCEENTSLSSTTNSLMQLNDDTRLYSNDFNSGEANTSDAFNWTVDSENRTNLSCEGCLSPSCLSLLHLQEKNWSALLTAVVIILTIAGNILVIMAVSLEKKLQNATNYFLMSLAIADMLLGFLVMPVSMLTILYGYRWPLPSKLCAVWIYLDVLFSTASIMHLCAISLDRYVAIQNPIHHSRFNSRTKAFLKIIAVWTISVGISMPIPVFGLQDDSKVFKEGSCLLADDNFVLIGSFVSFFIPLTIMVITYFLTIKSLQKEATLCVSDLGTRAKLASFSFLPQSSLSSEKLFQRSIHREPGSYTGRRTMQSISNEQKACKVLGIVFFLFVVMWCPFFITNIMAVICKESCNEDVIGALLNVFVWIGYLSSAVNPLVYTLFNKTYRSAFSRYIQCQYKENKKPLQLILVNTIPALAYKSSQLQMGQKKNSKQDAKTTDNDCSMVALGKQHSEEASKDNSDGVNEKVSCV
Chain of D(2) dopamine receptor (Homo sapiens) (P14416 whole entry, looked up): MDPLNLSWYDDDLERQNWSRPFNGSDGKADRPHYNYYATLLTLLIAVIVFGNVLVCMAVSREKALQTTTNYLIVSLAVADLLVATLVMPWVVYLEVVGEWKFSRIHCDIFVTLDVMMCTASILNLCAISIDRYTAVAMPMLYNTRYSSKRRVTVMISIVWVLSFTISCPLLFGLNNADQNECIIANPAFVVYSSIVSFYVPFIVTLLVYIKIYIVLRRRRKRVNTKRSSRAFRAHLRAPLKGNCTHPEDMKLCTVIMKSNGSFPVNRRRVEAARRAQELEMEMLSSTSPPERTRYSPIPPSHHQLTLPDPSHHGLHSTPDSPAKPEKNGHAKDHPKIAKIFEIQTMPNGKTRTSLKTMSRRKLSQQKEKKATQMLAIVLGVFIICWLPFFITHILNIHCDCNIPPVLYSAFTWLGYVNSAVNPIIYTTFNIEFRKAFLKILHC

For the compound `CCc1c(Br)c(Br)c(Br)c(Br)c1Br`, the Potency result in experiment [1], in experiment [2], in experiment [3], in experiment [4], in experiment [5] and in [6] was “inactive” throughout. Also, the Potency result in experiment [7], in experiment [8], in experiment [9], in [10], in experiment [11] and in [12] was “inactive” throughout. For the same compound, the Potency result in [13], in experiment [14], in experiment [15], in experiment [16], in experiment [17] and in experiment [18] was “inactive” each time. For the same compound, the Potency entry in experiment [19] and in [20] was “inactive” each time.

For `CNCCCC12CCC(c3ccccc31)c1ccccc12`, the Potency in [1] was 54.5 µM (active). Further, the Potency result in experiment [2], in experiment [3], in experiment [4], in experiment [5], in experiment [6] and in experiment [7] was “inactive” throughout. In addition, the Potency entry in experiment [8], in experiment [9], in experiment [10], in [16] and in experiment [19] was “inactive” throughout.

In the case of `CC(=O)NC(Cc1ccccc1)C(=O)O` (stereo not drawn), the Potency entry in [1], in experiment [2], in experiment [3], in experiment [4], in experiment [5] and in experiment [6] was “inactive” each time. In addition, the Potency result in [7], in [8], in experiment [9], in experiment [10], in experiment [11] and in [12] was “inactive” in each case. Further, the Potency entry in experiment [13], in experiment [14], in experiment [15], in experiment [17], in experiment [18] and in [19] was “inactive” in each case. Moreover, in experiment [20], the Potency entry was “inactive”.

For `CCCCC(C)C(=O)O` (stereo not drawn), the Potency result in experiment [1], in experiment [2], in experiment [3], in [4], in experiment [5] and in experiment [6] was “inactive” in each case. The Potency result in [7], in experiment [8], in [9], in experiment [10], in experiment [11] and in [12] was “inactive” throughout. The Potency entry in experiment [14], in [15], in experiment [16], in experiment [17], in experiment [18] and in [19] was “inactive” each time.

As to `C/C(=N\O)[C@@H](C)NCC(C)(C)CN[C@H](C)/C(C)=N/O`, the Potency result in experiment [1], in experiment [2], in [3], in [4], in experiment [5] and in experiment [6] was “inactive” in each case. Besides, the Potency result in [7], in experiment [8], in experiment [9], in experiment [10], in experiment [11] and in experiment [12] was “inactive” in each case. Moreover, the Potency entry in experiment [14], in [15], in [17] and in experiment [20] was “inactive” in each case.

In the case of `Cc1ccc(C(C)(C)O)cc1`, the Potency result in experiment [1], in [2], in experiment [3], in [4], in [5] and in experiment [6] was “inactive” throughout. Also, the Potency result in [7], in experiment [8], in experiment [9], in experiment [10], in experiment [11] and in experiment [12] was “inactive” in each case. In addition, the Potency entry in [13], in [14], in [15], in [16], in [17] and in experiment [19] was “inactive” in each case. Besides, the Potency entry in experiment [20] is “inactive”.

For the compound `c1ccc2c(c1)CCC2`, the Potency entry in experiment [1], in [3], in [4], in experiment [5], in [6] and in [7] was “inactive” each time. Moreover, the Potency entry in [8], in experiment [9], in [11], in experiment [12], in [13] and in [14] was “inactive” each time. For the same compound, the Potency entry in experiment [15], in experiment [16], in experiment [17], in [18], in [19] and in [20] was “inactive” in each case. Also, the Potency in experiment [2] is 13.7 µM (active).
